Shown are actives, neighbours in structure and some others; about 21% of the full set was active somewhere.
DRD3 antagonist: D3 dopamine receptor (human) antagonism; D3R cells, DiscoveRx beta-arrestin luminescence, antagonist mode; stronger effect = lower value; max response, negative = inhibition, %; 2.5% of 360,000 active; AID 652054; in the data active means max response below about -50%; inconclusive means no clear call, values can overlap the other calls; further: on the % scale 0 is the no-effect control and ±100 the full control effect
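Cells expressing the human receptor were seeded at 1500 cells/well, incubated overnight at 37 degrees C in 5% CO2, then exposed to library compounds with dopamine controls for 90 minutes at 37 degrees C before luminescent detection.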
IL1B secr inh: inhibitors of inflammasome signaling (IL-1 beta secretion); THP-1 LPS/ATP IL-1B secretion, AlphaLISA, 16 h; stronger effect = lower value; activity change, % at 57.5 µM; 4.7% of 360,000 active; AID 743279; in the data active means activity change below about -50%; inconclusive means mostly about -30% to -49%; further: on the % scale 0 is the no-effect control and ±100 the full control effect
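Secreted IL-1B measured by AlphaLISA bead assay after 16 h compound exposure of THP-1 cells; compounds (final up to 57.5 uM) added 1 h before LPS (250 ng/mL) and ATP (1.25 mM) stimulation; lower signal means less secretion.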
D3 ag: D3 dopamine receptor (human) agonism. D3R DiscoveRx beta-arrestin cells, luminescence, 90 min. AID 652048. 0.58% of 410,000 active. max activation, %. P35462; in the data active means max activation above about 30%; further: 0% is about no effect
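Agonist mode: compounds and dopamine controls were applied to plated cells for 90 min at 37 degrees C after an overnight attachment at 1500 cells/well. Luminescent read-out followed 30 - 60 minutes at room temperature with DiscoveRx detection reagent.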
TDP1 cell noCPT: qHTS for Inhibitors of human tyrosyl-DNA phosphodiesterase 1 (TDP1): qHTS in cells in absence of CPT; Potency, µM (doses to about 46.2 µM), without a hit: at the top dose activity change, negative = growth inhibition, hits mostly inhibitors; 15% of 420,000 active; DT40 Tdp1-/- hTDP1 cells, no CPT, ATP luminescence, 48 h; further: potency means the concentration at half of the fitted maximal effect; on the % scale 0 is the no-effect control and ±100 the full control effect; nearly all actives have a fitted effect of over 55% in size
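Seeded 400 DT40-hTDP1 cells/well (vehicle DMSO, no 20 nM CPT); pinned compounds; ≥48 hr at 37 °C; CellTiter-Glo luminescence as viability measure.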
ClpP mod: qHTS Assay for Activators of ClpP; ATP-dependent Clp protease proteolytic subunit (Bacillus subtilis (strain 168)), P80244; purified B. subtilis ClpP, FRET peptide cleavage, 20 min; Potency, µM (top dose mostly 57.5 µM), without a hit: top-dose activity change, negative = active; 1.9% of 340,000 active; AID 651965, 2013; active means well fitted falling curve with a large enough effect; inconclusive means small, poorly fitted or top-dose-only effect; inactive means no such curve, though single readings can be large or run the other way; further: potency means the concentration at half of the fitted maximal effect; the source files actives as falling curves though it sought activators and does not explain the sign; nearly all actives have a fitted effect of over 65% in size
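Purified B. subtilis ClpP, 10 microg/mL final in Tris/HCl pH8 with KCl, BSA, glycerol and Tween-20, cleaved an Abz/nitrotyrosine-quenched decapeptide. Fluorescence (ex 320, em 430) was read at 0 and 20 min at room temperature. Delta was normalized to 5.8 microM ADEP and DMSO/no-enzyme controls.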
TDP1 cell CPT: DT40-hTDP1 cell growth loss with CPT. chicken DT40 Tdp1-/-;hTDP1 cells + 20 nM CPT, ATP luminescence, 48 h. Potency, µM (titrated, usually from 46.2 µM), for the others: top-dose activity change, negative = growth inhibition, most hits filed as inhibitors. 12% of 420,000 active; further: potency means the concentration at half of the fitted maximal effect; on the % scale 0 is the no-effect control and ±100 the full control effect; nearly all actives have a fitted effect of over 55% in size
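Chicken DT40 Tdp1-/- cells complemented with human TDP1, 400 cells/well, exposed to compounds plus 20 nM camptothecin for at least 48 h at 37 C; viability read as ATP content by CellTiter-Glo luminescence.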
* hit, by the source's call; ? = inconclusive; · = no result shown; [ ] = remark or other dose. Unless noted, the call rests on the fitted dose curve; in most records, active means well fitted inhibition curve with a large enough effect; inconclusive means small, poorly fitted or top-dose-only effect; inactive means flat fitted curve, though single readings scatter.

SMILES	DRD3 antagonist	IL1B secr inh	D3 ag	TDP1 cell noCPT	ClpP mod	TDP1 cell CPT
c1ccc(CSc2nnnn2-c2ccccc2)cc1	-7	?	-3	0%	1%	-20%
Cc1c(NC(=O)c2nc3ccccc3nc2N2CCCCC2)cccc1[N+](=O)[O-]	·	·	6	?	0%	?
CCOC(=O)c1ccc(NC(=O)CCNS(=O)(=O)c2cccs2)cc1	9	22	4	?	·	-23%
COc1cc(C2C(=O)N(C3CCCCC3)CC(=O)N2CCc2ccccc2)ccc1OC(C)C (stereo not drawn)	·	·	-16	-28%	2%	-25%
O=C(NCCC1=CCCCC1)c1ccc2c(c1)N(Cc1ccccc1)C(=O)c1ccccc1S2=O (stereo not drawn)	·	·	-21	?	-8%	?
COc1ccc(CN2CCNC(=O)C2CC(=O)NCC(C)(C)N2CCOCC2)cc1C (stereo not drawn)	26	-2	4	2%	0%	5%
Cc1ccc(S(=O)(=O)N2CCOCC2)cc1C(=O)N1CCc2ccccc21	7	5	4	?	·	-1%
CCNC(=S)N/N=C(\C)c1ccc(Cl)s1	19	0	-3	4.1µM*	-12%	4.1µM*
COc1cc(/C=C2\C(=N)N3N=C(S(C)(=O)=O)SC3=NC2=O)ccc1OS(=O)(=O)c1ccc(C)cc1	8	-4	1	?	-25%	?
Cc1oc(-c2ccc(Cl)cc2)nc1CS(=O)CC(=O)NCCCN1CC(C)CC(C)C1 (stereo not drawn)	1	-70*	-9	?	-10%	?
N#Cc1ccc(C(=O)Nc2cc(-c3ccc(F)cc3)nn2-c2ccccc2)cc1	-24	-6	-17	?	2%	15µM*
O=C(NCc1ccccc1)C1CCN(S(=O)(=O)c2ccc3c(c2)CCCN3C(=O)C2CCC2)CC1	·	·	5	?	-5%	16µM*
Cc1noc(C)c1S(=O)(=O)N(CC(=O)NC(C)c1ccccc1)c1ccc(C(C)C)cc1 (stereo not drawn)	7	-53*	-5	?	3%	?
COC(=O)c1cc(Br)c(=O)n(Cc2ccco2)c1	-52*	6	-9	-23%	?	-14%
O=C1CCC/C1=C\c1ccccc1	-5	10	1	-2%	2%	0%
CCOC(=O)c1ccccc1NC(=O)c1nc2nccc(C)n2n1	-7	-12	-8	18µM*	0%	?
CCOc1ccccc1NC(=O)c1c(NCc2sccc2C)sc2c1CCC(C)C2 (stereo not drawn)	·	·	-5	6.5µM*	2%	6.5µM*
Cc1c(Cl)cccc1NC(=S)N=Nc1c(O)n(CN2CCOCC2)c2ccccc12	6	3	8	1.5µM*	·	5.8µM*
CSc1nnnc2ccccc12	-2	-3	2	0%	0%	11%
CC(C)(C)NNC(=S)Nc1cccc(C(F)(F)F)c1	11	?	7	1.2µM*	·	3.3µM*
COc1ccccc1C(=O)Nc1ccc(S(=O)(=O)N2CCc3ccccc32)cc1	2	-9	-3	21µM*	1%	?
C/C=C1/C(=O)C[C@@H]2[C@H]3CCC4=CC(=O)CC[C@]4(C)[C@@H]3CC[C@]12C	·	·	·	15µM*	·	?
COc1ccc(NS(=O)(=O)c2ccc3c(c2)NC(=O)CCS3)cc1Cl	-5	-1	-2	18µM*	4%	21µM*
CCOc1ccccc1NC(=O)c1ccc(C(=O)Nc2ccccc2OCC)nc1	29	20	0	-10%	1%	?
CC(OC(=O)c1ccco1)C(=O)Nc1nc(-c2ccccc2)cs1 (stereo not drawn)	-13	20	3	16µM*	·	?
SMILES	DRD3 antagonist	IL1B secr inh	D3 ag	TDP1 cell noCPT	ClpP mod	TDP1 cell CPT
Cc1ccc2scc(N3CCc4ccccc4C3)c(=O)c2c1	·	·	-18	?	-9%	?
Cn1c(-c2ccccc2F)cc2onc(-c3ccccc3)c2c1=O	-30	?	-60	?	-11%	?
COc1ccc(NC(=O)Cn2c(=O)n(-c3ccc(Cl)cc3)c(=O)c3c(C)c(C(=O)N(C)C)sc32)cc1Cl	·	·	1	?	0%	?
O=C(O)C(O)C(O)(Cc1ccc(O)cc1)C(=O)O (stereo not drawn)	·	·	·	-14%[9.04 µM]	·	16%[9.04 µM]
Cc1ccccc1C(=O)Nc1ccc2nc(SCC(=O)N3CCc4ccccc43)sc2c1	·	·	-5	3.7µM*	4%	5.2µM*
Cc1cccc(-n2ncc3c(N4CCCC4)ncnc32)c1	-15	-7	3	-27%	-1%	-31%
CCCN1C(=O)/C(=C/c2c(NCCCOC(C)C)nc3c(C)cccn3c2=O)SC1=S	-23	17	-8	?	-1%	-10%
COc1ccc(CN2CCC(CO)(CCOc3ccccc3)CC2)cc1C	2	-72*	-9	?	1%	?
Nc1ccn([C@@H]2O[C@H](C(=O)N(CCC3=CCCCC3)CC3CC3)[C@@H](O)[C@H]2O)c(=O)n1	-29	-11	40*	-22%	-1%	?
Cc1cc(C(=O)COc2cccnc2[N+](=O)[O-])c(C)n1-c1ccccc1	4	10	13	21µM*	-1%	?
CC1(C)Oc2cc(N)c([N+](=O)[O-])cc2O1	?	-3	1	-14%	32µM*	-3%
Cc1ccc(NC(=O)Cn2c(=O)ccc3cc(S(=O)(=O)N4CCC(C)CC4)ccc32)c(C)c1	·	·	-8	23µM*	-9%	?
CC(=O)c1c(C(C)=O)c(C)n(-c2ccc(O)cc2)c1C	-5	13	-2	-12%	1%	-15%
